Source: the supplement of paper PMC10723795
± gives the standard deviation of the averaged measurements.

These compounds were tested on CHON-002 (assay: nucleolar normality score relative to DMSO (fraction of DMSO control); RPE1 is a non-cancer human cell line; higher = more normal nucleoli (less nucleolar stress)).
Procedure: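 Selected screen hits were validated in hTERT lines (BJ5TA, CHON-002, RPE1) and cancer lines (DLD1, HCT116). Cells were immunostained for nucleolin and UBF and the nucleolar normality score was measured per field of view, with 4 fields per drug. Scores are normalized to each cell line's own DMSO control. Dose and time are not stated for this panel.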
Compound `CC[C@@]1(O)C(=O)OCc2c1cc1n(c2=O)Cc2cc3ccccc3nc2-1` [Camptothecin] has a nucleolar normality score of 0.38 ± 0.047.
